In the test the test system is Vero E6 infected with SARS-CoV-2. As to the kind of experiment: inhibition of SARS-CoV-2 cytopathic effect; higher = more antiviral protection, active = above 15. The settings on record: 48 h. On the technique in general: Cytopathic effects are the visible damage that an infection or toxin causes in cultured cells.

The structures appear in SMILES notation. Values without a mark were called inactive.

Regarding `CCCn1c(=O)c2nc(C34CC5CC(CC3C5)C4)[nH]c2n(CCC)c1=O`, the “inhibition of SARS-CoV-2 cytopathic effect” value (“inhibition” below) (1 nM) was 1.22%; the “inhibition” value (8.33 nM) is -0.55%; the “inhibition” value (100 nM) was 2.44%; the “inhibition” value (833.33 nM) was 2.31%; the “inhibition” value (10000 nM) was 1.25%.

For the molecule `O=C(O)c1cc2cccc([N+](=O)[O-])c2[nH]1`, the “inhibition” value is -1.29% (1 nM); 0.14% (8.33 nM); -0.8% (100 nM); 0.27% (833.33 nM); 1.27% (10000 nM).

In the case of `COc1cc2c(cc1OC)CC(=O)N(CCCN(C)C[C@H]1Cc3cc(OC)c(OC)cc31)CC2` [ivabradine], the “inhibition” value by setting is: (1 nM) -0.16%; (8.33 nM) -0.37%; (100 nM) -0.32%; (833.33 nM) -1.75%; (10000 nM) -1.11%.

With `CC(=O)O[C@H]1C[C@@H]2CC[C@@H]3[C@H](CC[C@@]4(C)[C@H]3C[C@H]([N+]3(C)CCCCC3)[C@@H]4OC(C)=O)[C@@]2(C)C[C@@H]1[N+]1(C)CCCCC1` [pancuronium], the “inhibition” value is -2.97% (1 nM); -1.22% (8.33 nM); -0.15% (100 nM); -0.93% (833.33 nM); -1.28% (10000 nM).

As for `CN1C[C@@H]2C[C@H]1CN2c1cc2c(cc1F)c(=O)c(C(=O)O)cn2C1CC1` [danofloxacin], the “inhibition” value is 0.88% (1 nM); -1.78% (8.33 nM); 0.43% (100 nM); 2.27% (833.33 nM); 6.15% (10000 nM).

Regarding `CCN1CCN(c2ccc(C(C)(C)NC(=O)c3cc4[nH]c5ccccc5c(=O)c4cc3F)cn2)CC1`, the “inhibition” value is 0.53% (1 nM); -0.52% (8.33 nM); 3.59% (100 nM); 2.28% (833.33 nM); 26.8% (active) (10000 nM).

Regarding `NC(N)=Nc1nc(CSCCN/C=N/S(=O)(=O)c2ccc(Br)cc2)cs1` [ebrotidine], the “inhibition” value reads like this: (1 nM) -0.49%; (8.33 nM) 1.21%; (100 nM) 5.48%; (833.33 nM) -0.19%; (10000 nM) -2.58%.

Take `CCn1nc(C)c2c1C(c1ccccc1)=NCC(=O)N2` [ripazepam]: the “inhibition” value was -1.39% (1 nM); 0.91% (8.33 nM); 0.56% (100 nM); -0.98% (833.33 nM); -3.15% (10000 nM).

As for `COc1cc(OC)c(NC(=O)Nc2cc(C)on2)cc1Cl`, the “inhibition” value by setting is: (1 nM) 2.33%; (8.33 nM) 0.81%; (100 nM) 1.57%; (833.33 nM) 4.04%; (10000 nM) 2.62%.

On to `CCCc1cc(C(N)=S)ccn1` [protionamide], for which the “inhibition” value reads like this: (1 nM) -1.61%; (8.33 nM) 2.36%; (100 nM) 1.7%; (833.33 nM) 3.81%; (10000 nM) -1.88%.

Consider `CCOc1cc(C(C)(C)C)ccc1C1=N[C@@](C)(c2ccc(Cl)cc2)[C@@](C)(c2ccc(Cl)cc2)N1C(=O)N1CCN(CCCS(C)(=O)=O)CC1`, for which the “inhibition” value is, setting by setting: (1 nM) -1.23%; (8.33 nM) -0.35%; (100 nM) 1.86%; (833.33 nM) 1.64%; (10000 nM) 5.99%.

On to `CC(NC(=O)c1ccccc1/N=C/c1c(O)ccc2ccccc12)c1ccccc1` (stereo not given) [sirtinol], for which the “inhibition” value (1 nM) is 3.41%; the “inhibition” value (8.33 nM) was -0.75%; the “inhibition” value (100 nM) is -3.54%; the “inhibition” value (833.33 nM) was -2.85%; the “inhibition” value (10000 nM) was 0.96%.

For `O=C(NCCCN1CCOCC1)c1cnn2c(-c3ccccc3)cc(-c3ccccc3)nc12` [reversan], the “inhibition” value (1 nM) was 12.1%; the “inhibition” value (8.33 nM) was 0.65%; the “inhibition” value (100 nM) was 1.42%; the “inhibition” value (833.33 nM) was 0.17%; the “inhibition” value (10000 nM) is -6.41%.

Take `O=C(/C=C/c1ccc(O)c(O)c1)O[C@@H]1C[C@](O)(C(=O)O)C[C@@H](O)[C@H]1O` [chlorogenic-acid]: the “inhibition” value is, setting by setting: (1 nM) -0.66%; (8.33 nM) 1.67%; (100 nM) 1.61%; (833.33 nM) -0.18%; (10000 nM) -0.05%.

Turning to `Cc1cccc(Nc2ccccc2C(=O)O)c1C` [mefenamic-acid], the “inhibition” value by setting is: (1 nM) -0.88%; (8.33 nM) 1.67%; (100 nM) 1.5%; (833.33 nM) -1.03%; (10000 nM) -0.56%.

In the case of `Cc1ncc(-c2csc(N=C(N)N)n2)[nH]1` [zaltidine], the “inhibition” value (1 nM) was 2.21%; the “inhibition” value (8.33 nM) is -0.85%; the “inhibition” value (100 nM) is -3.06%; the “inhibition” value (833.33 nM) was -1.56%; the “inhibition” value (10000 nM) is -0.54%.

In the case of `CCc1ccc(Cc2ccc3c(c2)[C@]2(OC3)O[C@H](CO)[C@@H](O)[C@H](O)[C@H]2O)cc1` [tofogliflozin], the “inhibition” value (1 nM) was -0.25%; the “inhibition” value (8.33 nM) was 0.93%; the “inhibition” value (100 nM) was 0.26%; the “inhibition” value (833.33 nM) is 1.52%; the “inhibition” value (10000 nM) was -0.4%.

As to `O=C(Nc1cc(Cl)cc(Cl)c1O)c1c(O)c(Cl)cc(Cl)c1Cl` [oxyclozanide], the “inhibition” value is -1.81% (1 nM); -0.46% (8.33 nM); 0.71% (100 nM); -1.33% (833.33 nM); -1.62% (10000 nM).

`COCc1c(-c2ccc(NC(=O)Nc3cc(C(F)(F)F)ccc3F)c(F)c2)c2c(N)ncnn2c1CN1CCOCC1`: the “inhibition” value runs as follows: (1 nM) -1.56%; (8.33 nM) -1.94%; (100 nM) -2.74%; (833.33 nM) -0.39%; (10000 nM) -0.16%.

As for `CC(C)(C)NCc1cc(Nc2ccnc3cc(Cl)ccc23)c2c(c1O)CCCC2` [naphthoquine-phosphate], the “inhibition” value reads like this: (1 nM) -1.58%; (8.33 nM) -2.22%; (100 nM) -0.22%; (833.33 nM) -0.36%; (10000 nM) -5.14%.

(Values after the supplement of paper PMC13380429.)
